gsp agonist = activates gsp, the McCune-Albright syndrome mutation. gsp mutant cells, cAMP HTRF, 30 min. Potency, µM (titrated, usually from 76.9 µM), for the others: at the top dose activation (cAMP increase), actives largely listed as activators. hit rate 0.13% among 340,000; active = well fitted activation curve with a large enough effect; inconclusive = small, poorly fitted or top-dose-only effect, or another doubt; inactive = no such curve, though single readings can be large or run the other way; cell line not stated here;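 note: phosphodiesterase inhibitor Ro 20-1724 added with compounds to block cAMP breakdown; potency is the fitted concentration of half-maximal effect; nearly all actives have a fitted effect of over 60% in size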
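Cells in DMEM/10% FBS with G418 were pretreated with compounds in DMSO plus […] (300 uM stock) for 30 min at 37C. cAMP was measured by HTRF (cAMP-d2 plus anti-cAMP antibody-K) after 30 min at room temperature.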
gsp antagonist = antagonizes gsp, the McCune-Albright syndrome mutation; Potency, µM (highest dose often 76.9 µM), for inactives: at the top dose activity change, negative = inhibition, hits mostly inhibitors; hit rate 0.4% among 340,000; gsp-mutant cells, cAMP HTRF, 30 min; calls by dose curve; cell line not stated here;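 note: intracellular cAMP measured with PDE inhibitor Ro 20-1724 present during compound exposure; potency is the fitted concentration of half-maximal effect; % is set by controls: 0 for no effect and ±100 for the full control effect; nearly all actives have a fitted effect of over 65% in size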
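HTRF cAMP measurement after 30 min RT detection following 30 min, 37C compound treatment alongside […] (added as 300 uM solution) in G418-selected cells seeded at 2000/well and grown 16–24 h.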
RXFP1 antag = RXFP1 (human) relaxin receptor antagonism. Q9HBX9. HEK293-RXFP1, relaxin-stimulated cAMP HTRF, 30 min; active compounds read low. activity change, negative = inhibition, % at 57.5 µM. hit rate 0.59% among 350,000. AID 1259400;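 active = activity change of -60% or lower, but not beyond a set lower limit; inconclusive = change between -60% and -40%, or beyond the set limit; inactive = change above -40%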; note: % is set by controls: 0 for no effect and ±100 for the full control effect
RXFP1 agonist = RXFP1 (human) receptor agonism; HEK293T-RXFP1 cAMP TR-FRET, 30 min; response scale: percent of porcine relaxin response, buffer zero; hit rate 0.3% among 370,000; Potency, µM (top dose mostly 57.5 µM), for inactives: top-dose activation, hits mostly activators; Q9HBX9; active = well fitted activation curve with a large enough effect; inconclusive = small, poorly fitted or top-dose-only effect; note: potency is the fitted concentration of half-maximal effect; % is set by controls: 0 for no effect and ±100 for the full control effect; nearly all actives have a fitted effect of over 60% in size
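Agonist response is measured as cAMP accumulation in an RXFP1-transfected HEK293T line under PDE4 inhibition. Values are scaled between buffer-only and 29 nM porcine relaxin, and EC50s come from standard Hill equation fits.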
Active calls of the source: *; [ ] = remark or other dose. Compounds with a hit are over-represented: about 0.9% of the library has one in this group of screens.

For O=C1c2cccc(NCCCNCCO)c2C(=O)c2cccc(NCCCNCCO)c21 the results were gsp agonist -3%, gsp antagonist 40µM* and RXFP1 antag inconclusive.
Screening O=C(CCCn1c(=S)[nH]c2ccccc2c1=O)NC1CCCCC1 returned gsp agonist 21%, gsp antagonist 8%, RXFP1 antag -111* and RXFP1 agonist 3%.
Cc1ccc2nc(N/C(=N/S(=O)(=O)c3ccc(F)cc3)c3ccccc3)sc2c1 was read as gsp agonist 3%, gsp antagonist 25µM*, RXFP1 antag 9 and RXFP1 agonist -1%.
For NNC(=O)CSc1nc(-c2ccccc2)nc2c1CCCC2 the results were gsp agonist 12%, gsp antagonist -6%, RXFP1 antag -69* and RXFP1 agonist 0%.
Screening CCOc1ccc2nc(NC(=O)C3(C)CC3(Br)Br)sc2c1 (configuration not stated) returned gsp agonist 4%, gsp antagonist inconclusive and RXFP1 antag -84*.
Screening O=C(/C=C/c1ccc(O)c([N+](=O)[O-])c1)c1ccc2ccccc2c1 returned gsp agonist 30%, gsp antagonist inconclusive, RXFP1 antag -23 and RXFP1 agonist -2%.
`CCN(CC)CCN(C(=O)c1ccc([N+](=O)[O-])cc1)c1nc2c(OC)cccc2s1` gave gsp agonist 13µM*, gsp antagonist 3%, RXFP1 antag 0 and RXFP1 agonist 7%.
COc1ccc(OC)c(/C=C2\SC(=S)N(NS(=O)(=O)c3ccccc3)C2=O)c1 was read as gsp agonist inconclusive, gsp antagonist 18µM*, RXFP1 antag 0 and RXFP1 agonist 1%.
For CCCCC(CC)CNC(=O)CCCn1c(=O)[nH]c2ccsc2c1=O (configuration not stated) the results were RXFP1 agonist 1%.
O=C(NNC(=S)NC(=O)c1ccccc1Cl)c1cccc([N+](=O)[O-])c1 was read as gsp agonist 8%[15.4 µM], gsp antagonist -4%, RXFP1 antag 9 and RXFP1 agonist 2%.
`Cc1nc2ncnn2c(N2CCN(C(c3ccccc3)c3ccccc3)CC2)c1C` gave gsp agonist 1%, gsp antagonist -36%, RXFP1 antag -116* and RXFP1 agonist 0%.
For COc1cccc(CN2CCN(Cc3cccn3-c3cccnc3)CC2CCO)c1 (configuration not stated) the results were gsp agonist -13%, gsp antagonist 50µM*, RXFP1 antag -7 and RXFP1 agonist 1%.
`CCOCCCn1c(=S)[nH]c2cc(C(=O)NCC(OC)OC)ccc2c1=O` gave gsp agonist 5%, gsp antagonist -5%, RXFP1 antag -66* and RXFP1 agonist -3%.
`CCSc1nnc(-c2ccccc2SC)o1` gave gsp agonist inconclusive, gsp antagonist 6%, RXFP1 antag 2 and RXFP1 agonist 22µM*.
CCOC(=O)c1ccc(NC(=O)Cn2nc(SC)c(S(=O)(=O)c3ccc(Cl)cc3)c2N)cc1 was read as RXFP1 agonist -1%.
CCCCCCCCCn1c2c(c(=N)c3c1CCC3)CCC2 was read as gsp agonist -6%[15.4 µM], gsp antagonist 5%, RXFP1 antag -70* and RXFP1 agonist 1%.
`Cc1ccc2nc(N/C(=N/S(=O)(=O)c3ccc(F)cc3F)c3ccccc3)sc2c1` gave gsp agonist 6%[15.4 µM], gsp antagonist -9%, RXFP1 antag -18 and RXFP1 agonist -2%.
CN1CCC(NCCC(c2ccc(F)cc2)c2ccc(Cl)cc2)CC1 (configuration not stated) was read as gsp agonist -2%[15.4 µM], gsp antagonist 11%, RXFP1 antag -86* and RXFP1 agonist 0%.
For Cn1c(=O)cc(SCC(=O)NCCCN2CCOCC2)c2ccc(Cl)cc21 the results were gsp agonist 28µM*, gsp antagonist 6%, RXFP1 antag 17 and RXFP1 agonist 12%.
For CCn1nnc2cc(C(=O)Nc3ccc(C)cc3Br)ccc21 the results were RXFP1 antag 8 and RXFP1 agonist 1%.
`COc1ccc(/C=C2\SC(=S)N(NS(=O)(=O)c3ccc(C)cc3)C2=O)c(OC)c1` gave gsp agonist 10%[15.4 µM], gsp antagonist 50µM*, RXFP1 antag -33 and RXFP1 agonist 3%.
`O=C(O)c1ccccc1NS(=O)(=O)c1ccc(NN=Cc2cccc(Cl)c2)c([N+](=O)[O-])c1` gave gsp agonist -36%, gsp antagonist -6% and RXFP1 antag -68*.
For O=C(CSc1nccn1C1CCCC1)Nc1cccc(F)c1 the results were RXFP1 antag 3 and RXFP1 agonist -1%.
CC(C)CCN1CCN(Cc2cccn2-c2cccnc2)CC1CCO (configuration not stated) was read as gsp agonist -21%, gsp antagonist 2%, RXFP1 antag 1 and RXFP1 agonist -2%.
CCOc1ccc(Cn2c(=O)sc3ccccc32)cc1 was read as gsp agonist inconclusive, gsp antagonist -8%, RXFP1 antag -2 and RXFP1 agonist 0%.
`CN(C)S(=O)(=O)c1ccc(N2CCCC2)c(C(=O)OCC(=O)N2CCN(c3ccccc3)CC2)c1` gave gsp agonist 5%, gsp antagonist 5%, RXFP1 antag -13 and RXFP1 agonist -1%.
For CC(C)(C)OC(=O)N1CCC(c2c(C(=O)NC3CCCCC3)cnn2-c2cccc(F)c2)CC1 the results were RXFP1 antag -1 and RXFP1 agonist 0%.
`Cc1cc(C)cc(NC(=O)CSc2nnc(COc3ccccc3Cl)o2)c1` gave RXFP1 agonist 1%.
For Cc1cc(C)c2c(c1)c(C)cc1nnc(SCc3ccccc3C#N)n12 the results were RXFP1 antag 4 and RXFP1 agonist -2%.
`CCOC(=O)c1c(NC(=S)Nc2ccc(Cl)cc2)sc(C)c1C` gave gsp agonist -7%, gsp antagonist -10%, RXFP1 antag -1 and RXFP1 agonist 2%.
Cc1c(C(=O)N(C)c2cccc(C(F)(F)F)c2)sc2nc3n(c(=O)c12)CCCCC3 was read as RXFP1 antag -22 and RXFP1 agonist 17%.
Screening N#Cc1c(N)[nH]c(=S)c(C#N)c1-c1ccccc1 returned gsp agonist 20µM*, gsp antagonist 20%, RXFP1 antag 34 and RXFP1 agonist 30%.
`Clc1ccc(C(c2ccccc2Cl)C(Cl)Cl)cc1` (configuration not stated) gave gsp antagonist -15%, RXFP1 antag -74* and RXFP1 agonist -2%.
Cc1cccc(OCC(=O)N(Cc2ccc(N(C)C)cc2)Cc2ccco2)c1C was read as RXFP1 antag -17 and RXFP1 agonist -1%.
COCCNc1c2c(nc3c(-c4ccccc4)c(C)nn13)CCCC2 was read as gsp agonist 7%, gsp antagonist 35µM*, RXFP1 antag -28 and RXFP1 agonist -3%.
`O=C1C=CC(=O)N1c1ccc2c(c1)C(NC(=O)C(F)(F)F)c1ccccc1-2` (configuration not stated) gave gsp agonist 0%, gsp antagonist 7% and RXFP1 antag -97*.
